The list is not random: actives were taken first. Their share in the collection is about 3.7%.
FEN1 inh = human FEN1 inhibition; P39748; Recombinant FEN1 flap cleavage, fluorescence, 15 min; Potency, µM (top dose mostly 114 µM), for inactives: at the highest dose activity change, negative = inhibition, most hits filed as inhibitors; 390,000 compounds, 0.35% hits; AID 588795; further: potency means the concentration at half of the fitted maximal effect; on the % scale 0 is the no-effect control and ±100 the full control effect; nearly all actives have a fitted effect of over 65% in size
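Read-out was taken twice, immediately and after 15 min, following addition of 50 nM substrate to 10 nM FEN1 that had sat with test compound for 15 min at room temperature. Curves came from a four-parameter Hill model.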
PLK1 PBD inh = blocks phosphopeptide binding to human PLK1 polo-box domain; P53350; Plk1 PBD binding of FITC phosphopeptide, fluorescence polarization; Potency, µM, inactives show max response, negative = inhibition, usual class: inhibitors; 360,000 compounds, 2.8% hits; further: potency means the concentration at half of the fitted maximal effect; series mostly up to about 57 µM; on the % scale 0 is the no-effect control and ±100 the full control effect; nearly all actives have a fitted effect of over 65% in size
TCR activator = T cell receptor activation. primary human leukocytes, anti-CD3, IL-2 HTRF, 48 h. Potency, µM (series often up to 9.22 µM), inactives show at the highest dose activation of IL-2 secretion, actives largely listed as activators. 330,000 tested, under 10 active. AID 504894; further: % of control where 0% means no effect
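HTRF read-out of IL-2 secretion: europium cryptate donor excited at 320nm, d2 acceptor emission at 665nm. Cells were primary human leukocytes incubated 48 hr with compounds and a-CD3 beads, supplying TCR signal only.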
VDR inhibitor = inhibitors of human vitamin D receptor. VDR-SRC2-3 peptide fluorescence polarization, 2 h. Potency, µM, for the others: max response, negative = inhibition, hits mostly inhibitors. 400,000 compounds, 0.93% hits. AID 504847; further: potency means the concentration at half of the fitted maximal effect; on the % scale 0 is the no-effect control and ±100 the full control effect
Target sequence (P11473 whole entry, looked up): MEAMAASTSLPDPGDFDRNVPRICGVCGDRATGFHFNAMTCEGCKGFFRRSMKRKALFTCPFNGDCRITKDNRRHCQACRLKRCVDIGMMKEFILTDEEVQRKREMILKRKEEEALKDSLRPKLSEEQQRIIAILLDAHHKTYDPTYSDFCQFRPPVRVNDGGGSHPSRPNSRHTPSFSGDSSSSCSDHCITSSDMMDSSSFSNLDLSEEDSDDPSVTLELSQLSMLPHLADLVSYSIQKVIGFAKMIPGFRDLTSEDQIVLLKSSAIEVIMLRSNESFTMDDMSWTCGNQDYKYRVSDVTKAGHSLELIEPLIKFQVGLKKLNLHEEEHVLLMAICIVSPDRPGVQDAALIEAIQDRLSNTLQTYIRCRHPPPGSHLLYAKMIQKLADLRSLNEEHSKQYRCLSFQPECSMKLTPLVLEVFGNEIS
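Signal is fluorescence polarization, reporting how far test compounds block the interaction of VDR with the SRC2-3 coregulator peptide after a 2 h room-temperature incubation.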
WRN helicase inh = inhibitors of human WRN helicase. WRN helicase unwinding, fluorescent forked duplex, kinetic. Potency, µM (series often up to 114 µM), for inactives: top-dose activity change, negative = inhibition, most hits filed as inhibitors. 360,000 compounds, 0.46% hits. AID 651768; further: potency means the concentration at half of the fitted maximal effect; on the % scale 0 is the no-effect control and ±100 the full control effect; nearly all actives have a fitted effect of over 55% in size
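Screening of the MLSMR collection measured strand separation of a quenched forked DNA duplex (100 nM) by 20 nM WRN with 2 mM ATP, all final. Compounds were preincubated with enzyme 15 min at room temperature.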
PI5P4Ka inh = blocks human PI5P4K alpha kinase activity | P48426 | PI5P4Kalpha enzyme, ADP-Glo luminescence, 60 min; active compounds read low | max response, % | 330,000 compounds, 1.2% hits | AID 652105; active means max response of -50% or lower; inconclusive means between -30% and -50%; inactive means -30% or higher; further: value at the top dose of about 77 µM; on the % scale 0 is the no-effect control and ±100 the full control effect
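Compounds were pin-transferred onto PI5P4Kalpha and substrate in HEPES pH 7.4 buffer with EGTA, CHAPS and 5% DMSO. ATP (5 microM final) started the reaction, which ran 60 minutes at room temperature before ADP-Glo detection.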
Active calls of the source: *; i = inactive; ? = inconclusive; . = no result given; ! = not confirmed by another sample; [ ] = another dose, or the depositor's remark. Unless noted, the call rests on the fitted dose curve; in most records, active means well fitted curve in the direction sought with a large enough effect; inconclusive means small, poorly fitted or top-dose-only effect, or another doubt; inactive means no such curve, though single readings can be large; an effect the other way counts as inactive or inconclusive.

SMILES	FEN1 inh	PLK1 PBD inh	TCR activator	VDR inhibitor	WRN helicase inh	PI5P4Ka inh
CC(C)CC(=O)NC(=S)Nc1ccc(S(=O)(=O)N2CCCC2)cc1	-9.4%	23.8µM*	6.1%	-19.1%	0.3%[57.1 µM]	3.5
CCCNc1nc(Nc2ccc([N+](=O)[O-])cc2)nc(N2CCOCC2)n1	7.4%	.	.	.	.	.
COc1ccccc1N1C(=O)C(Cl)=C(Nc2ccccc2O)C1=O	1.1%	6.7µM*	-7.2%	?	-30.1%[57.1 µM]	?
CCOc1ccc(-n2c(C)nc3c(cnn3-c3ccc(Cl)cc3)c2=O)cc1	0.5%	-0.7%	0.5%	-0.4%	8.8%[57.1 µM]	-3.9
COc1ccc(OC)c(NC(=O)c2cccc3c2C(=O)N(C2CCCCC2)C3)c1	-17.8%	6.9%	3.6%	22.4µM*!	-2.2%	-2.3
O=c1[nH]c(=S)n(-c2ccc(Br)cc2)c2ncccc12	-6.6%	-6.0%	5.7%	-14.2%	-2.9%	0.0
Cc1ccccc1OCC(=O)N/N=C1\SCC(=O)N1Cc1ccccc1	-4.2%	26.7µM*	3.2%[46.1 µM]	-7.4%	1.8%	-8.2
CCCCCCC[n+]1ccc(C)c2ccccc21	3.3%	.	.	.	.	.
CN(C)c1ccc(/C=C/c2ccnc3cc(Cl)cc(Cl)c23)cc1	9.6%	.	.	.	.	.
O=C(COC(=O)c1ccccc1C(=O)c1ccccc1)NCc1ccc(F)cc1	5.6%	23.8µM*	2.5%	?	-0.6%	-7.4
CCC(C)NC(=O)c1nn(-c2ccc(C)cc2)nc1CO (stereo unspecified)	0.1%	.	.	2.6%	.	.
COc1ccc(S(=O)(=O)N(CCc2ccccc2)CC(=O)Nc2cc(C)cc(C)c2)cc1OC	?	.	.	8.1%	.	.
CCC(=O)Nc1nnc(S(=O)(=O)N(C)Cc2ccco2)s1	-10.9%	26.7µM*	1.3%	?	-1.2%	-8.7
CC(C)Cn1c(=O)c2ccccc2n2c(CCC(=O)NCc3ccccc3Cl)nnc12	4.5%	.	.	12.6%	.	.
Cc1cccc(NC2=Nc3ccccc3N3C2=Nc2c(c(C)nn2-c2ccccc2)C3c2ccc(O)c(O)c2)c1 (stereo unspecified)	-9.4%	-1.5%	0.5%	12.3%	0.9%	-92.3*
CC(C)CN(CC(C)C)C(=O)c1cccc(S(=O)(=O)N2CCc3ccccc32)c1	-0.9%	23.8µM*	-0.7%	30.8%	-1.4%	-6.9
CCc1nn2c(=O)cc(COc3cccc(NC(=O)c4ccco4)c3)nc2s1	-21.1%	26.7µM*	-1.8%	?	-20.8%	?
N#Cc1c(-c2ccco2)c2c([nH]c1=S)CCCC2	6.8%	11.9µM*	-20.0%	-10.1%	?	-78.4*
COc1ccc2ccccc2c1C1CC(=O)N2CN(C)CSC2=C1C#N (stereo unspecified)	0.3%	7.52µM*	0.3%	25.1µM*	-30.3%	-84.2*
CCOC(=O)c1ccccc1NC(=O)CSc1cn(CC(=O)N2CCOCC2)c2ccccc12	15.6%	.	.	8.1%	.	.
Cc1ccccc1C(=O)NC1(C(F)(F)F)C(=O)Nc2c1c(=O)[nH]c(=O)n2-c1ccc(F)cc1 (stereo unspecified)	7.1%	.	.	-7.1%	.	.
CC(/C=C1\N=C(SCc2ccccc2Cl)SC1=O)=C\c1ccccc1	-12.7%	26.7µM*	-0.7%	-10.1%	-31.0%	?
COc1ccc(Br)cc1S(=O)(=O)N1CCCC1	-1.3%	2.99µM*	6.8%[46.1 µM]	-9.2%	-3.0%	?
ONC(=Nc1ccc(Cl)cc1)c1ccc(Cl)cc1	-15.7%	-8.2%	-2.5%	9.3%	-2.1%	0.5
Cc1cc(C)n(-c2nc(C)c(C)c(=O)n2CC(=O)Nc2ccc(OC(F)(F)F)cc2)n1	-1.2%	.	.	14.0%	.	.
SMILES	FEN1 inh	PLK1 PBD inh	TCR activator	VDR inhibitor	WRN helicase inh	PI5P4Ka inh
CC(=O)NC1CCCC1C#N (stereo unspecified)	-4.7%	.	.	.	.	.
COC(=O)c1c(NS(=O)(=O)c2ccc3ccccc3c2)sc2c1CCCC2	?	23.8µM*	-2.4%	10.8%	-8.3%	.
O=C(COC(=O)COc1ccccc1)NCc1ccco1	-0.3%	0.8%	1.4%	-20.9%	-3.5%	-5.5
COC(=O)NC(c1ccccc1)C1(C(=O)OC)C(=O)Cc2ccccc21 (stereo unspecified)	.	.	.	-11.6%	.	.
Cc1ccc(-c2nnn(CC(=O)NCC3COCCO3)n2)o1 (stereo unspecified)	-1.5%	29.9µM*	0.7%	-31.2%	4.2%	-15.4
CC(C)NOC(=O)c1ccc(Cl)cc1	20.0%	29.9µM*	7.0%	-12.0%	-0.3%	-11.0
COc1cccc(/C=C2\SC(=S)N(C(Cc3ccccc3)C(=O)O)C2=O)c1 (stereo unspecified)	8.5%	33.6µM*	.	?	-10.5%	0.9
CCCn1c(SCc2ccc(Cl)cc2)nc2c1c(=O)[nH]c(=O)n2C	3.8%	21.2µM*	1.6%	-21.9%	-32.5%	-9.9
O=C(c1ccccc1)N1CCCC(C(=O)N2CCN(c3ccccc3)CC2)C1 (stereo unspecified)	10.9%	26.7µM*	-11.7%	?	-14.1%	-12.7
COc1ccc(S(=O)(=O)NCC(c2ccco2)N2CCN(c3ccc(F)cc3)CC2)cc1C (stereo unspecified)	0.9%	.	.	4.2%	.	.
Cc1cc(/C=C(\C#N)C(=O)O)c(C)n1CC1CCCO1 (stereo unspecified)	?	2.99µM*	9.7%	?	2.4%	-72.1*
Cn1c(/N=C/c2c(O)ccc3ccccc23)nc2ccccc21	?	1.34µM*	-4.3%	35.5µM*	44.7µM*	.
O=C(c1ccco1)N1CCN(C(=O)c2cc(-c3ccccn3)nc3ccc(Cl)cc23)CC1	-7.6%	?	-1.4%	-23.4%	-34.2%	-59.3*
Cc1cc(Cl)ccc1N=c1ssnc1Cl	0.7%	1.5µM*	-14.6%	?	50.1µM*	-53.4*
CC(=NNC(=S)N1CCCC1)c1ccccn1	.	23.8µM*	.	.	12.3%	-14.4
O=C(Nc1ccc(Br)cc1F)c1ncoc1-c1ccco1	17.9%	.	.	3.9%	.	.
O=C(CCc1n[nH]c(=O)[nH]c1=O)N1CCCCC1	-7.5%	-18.5%	-9.7%	-15.9%	0.3%	-2.2
CCOc1ccc(NC(=S)c2ccc3ccccc3n2)cc1	0.4%	2.67µM*	-6.8%	10.8%	-0.7%	-3.6
CC1(C)Cc2c(c(-c3ccco3)nc3sc4c(NCC5CCCO5)ncnc4c23)CO1 (stereo unspecified)	0.4%	?	-2.9%[46.1 µM]	89.1µM*	-27.0%	-20.6
Clc1ccccc1-c1nc(-n2ccnc2)c2ccccc2n1	.	.	.	56.2µM*	.	.
O=C(CCS(=O)(=O)c1cc(Br)cc2c1N(C(=O)C1CC1)CC2)N1CCN(c2cccc(Cl)c2)CC1	-3.9%	.	.	9.2%	.	.
Cc1ccc(C)c(Cn2c(=O)n(Cc3ccccc3)c(=O)c3c(C)c(C)sc32)c1	19.4%	.	.	-5.9%	.	.
O=S(=O)(O)c1ccc2c(N=Nc3ccc(S(=O)(=O)O)c4ccccc34)c(O)c(S(=O)(=O)O)cc2c1	10µM*	.	.	-3.3%	.	.
Cc1ccc(S(=O)(=O)N2CCN(Cc3cc(=O)n4nc(-c5ccccc5Cl)sc4n3)CC2)cc1	-18.3%	.	.	-2.1%	.	.
